Anthrax LF prot = Bacillus anthracis LF protease inhibitors, primary screen, biochemical, multiplex microsphere, MLPCN library; Lethal factor (Bacillus anthracis), P15917; multiplex microsphere protease cleavage assay; inhibition, % at 10 µM; actives 0.12% (n = 360,000); AID 588501, 2011
Target sequence (P15917 whole entry, looked up): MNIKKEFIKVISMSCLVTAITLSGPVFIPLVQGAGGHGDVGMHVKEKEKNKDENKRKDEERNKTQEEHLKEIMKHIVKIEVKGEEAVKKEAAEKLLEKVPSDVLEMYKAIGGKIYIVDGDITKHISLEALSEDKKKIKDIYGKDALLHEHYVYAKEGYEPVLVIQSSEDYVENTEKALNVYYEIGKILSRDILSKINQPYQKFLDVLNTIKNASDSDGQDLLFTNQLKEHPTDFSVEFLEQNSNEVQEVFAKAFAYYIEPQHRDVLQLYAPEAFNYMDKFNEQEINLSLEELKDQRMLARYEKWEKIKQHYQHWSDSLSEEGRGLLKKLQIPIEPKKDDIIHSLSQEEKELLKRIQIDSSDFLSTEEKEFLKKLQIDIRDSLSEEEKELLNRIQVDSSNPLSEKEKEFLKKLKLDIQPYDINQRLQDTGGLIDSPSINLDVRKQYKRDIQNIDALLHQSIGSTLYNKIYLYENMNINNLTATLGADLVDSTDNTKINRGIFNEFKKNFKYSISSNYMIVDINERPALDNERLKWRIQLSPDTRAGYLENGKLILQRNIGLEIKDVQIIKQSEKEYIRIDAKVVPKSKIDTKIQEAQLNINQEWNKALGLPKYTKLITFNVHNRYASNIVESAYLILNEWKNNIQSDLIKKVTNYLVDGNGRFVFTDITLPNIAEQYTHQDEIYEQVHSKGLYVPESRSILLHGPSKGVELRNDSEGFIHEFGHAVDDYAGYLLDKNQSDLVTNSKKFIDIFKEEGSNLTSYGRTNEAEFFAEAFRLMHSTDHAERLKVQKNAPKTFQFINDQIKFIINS
BoNT A protease = BoNT/A light chain protease inhibitors, primary screen, biochemical, flow cytometry, MLPCN library; Botulinum neurotoxin type A light chain protease (Clostridium botulinum A str. ATCC 3502); multiplex microsphere protease substrate cleavage; inhibition, % at 10 µM; actives 0.17% (n = 360,000); AID 588499, 2011
Autofluor counter = flagged as autofluorescent in microsphere protease counterscreen. compound autofluorescence counterscreen, microsphere flow cytometry; stronger effect = higher value. fluorescence intensity (no concentration beside the values). actives 3.1% (n = 360,000). AID 624483; in the data active means fluorescence intensity above about 16000; inconclusive means no clear call, values can overlap the other calls
BJeLR lethal = MLPCN primary cell-based screen for lethality selective to Ras in HRASV12 cells. actives 0.17% (n = 300,000). inhibition, % (no concentration beside the values). BJeLR (HRASV12) viability, CellTiter-Glo ATP luminescence, 48 h; in the data active means inhibition above about 50%; inconclusive means no clear call, values can overlap the other calls
BoNT F protease = BoNT/F light chain protease inhibitors, primary screen, biochemical, flow cytometry, MLPCN library; Botulinum neurotoxin type F light chain protease (Clostridium botulinum); Multiplex microsphere protease cleavage assay; inhibition, % at 10 µM; actives 0.22% (n = 360,000); in the data active means inhibition above about 35%, passing the limit was not always enough; inconclusive means no clear call, values can overlap the other calls
BH1578 lux ind = inducers of Vibrio cholerae quorum light production without autoinducers, primary screen, BH1578 luxS cqsA deficient, single point. AID 588436, 2011. activation, % at 18.7 µM. actives 0.16% (n = 350,000). V. cholerae BH1578 lux reporter, luminescence, 6 h; in the data active means activation mostly above about 9.7%, no sharp cut-off; inconclusive means no clear call, values can overlap the other calls; inactive means mostly below about 3.7%
Large screens that a line does not name were inactive; ! = not confirmed by another sample. Hits are enriched below; roughly 3.7% of the tested compounds scored in any of these assays. Unless noted, no stated cut-off is given here; in the data, active means inhibition above about 30%; inconclusive means no clear call, values can overlap the other calls; inactive means below that.

COCCNC(=O)c1ccc2c(c1)NC(=O)CS2	Autofluor counter 19046
CN1CCN(c2ccc([N+](=O)[O-])cc2C(=O)c2ccc(Br)cc2)CC1	Autofluor counter 23704
O=C(COc1ccc(Br)cc1Br)NC(=S)N1CCCc2ccccc21	Anthrax LF prot 31
O=C(CN(c1ccc(F)cc1)S(=O)(=O)c1ccc2c(c1)OCCO2)NCC1CCCO1 (stereo not given)	Autofluor counter 22449
Cc1ccc(S(=O)(=O)O/N=C2\CCCc3ccccc32)cc1	none
CS(=O)(=O)Nc1ccc(OCc2ccccc2)cc1	Autofluor counter 24301
COCCOC(=O)C1=C(C)Nc2nc(C)nn2C1c1ccc(F)cc1 (stereo not given)	BoNT A protease inconclusive, Autofluor counter 18889!
O=C(CSc1nnc(-c2ccccc2O)o1)N1CCc2ccccc2C1	BoNT A protease inconclusive, Autofluor counter 20351
Cc1nn(-c2ccccc2)c(C)c1/C=N/NC(=O)c1ccccc1O	BoNT F protease 88
CCCn1c(SCC(=O)C(C)(C)C)nc2ccccc21	none
O=c1cc(-c2ccccc2)c2cc(Cl)c(O)c(CN3CCOCC3)c2o1	none
O=C(CC(C(=O)O)N1CCOCC1)Nc1ccc(Cl)cc1 (stereo not given)	Autofluor counter 19713
FC(F)(F)c1cc(Sc2ccccc2)nc(-c2ccccn2)n1	Autofluor counter 16298
O=C(Cn1nnc(-c2ccccc2)n1)NCc1ccco1	none
Cc1cccc(NC(=O)c2sc3nc(-c4ccccc4)cn3c2C)n1	none
CC(C)(C)c1ccccc1OCC(=O)NCCC(=O)O	Autofluor counter 24308
Cc1ccc(-c2cc(C(F)(F)F)nc(SCC(=O)c3cccc([N+](=O)[O-])c3)n2)cc1	none
O=C(O)c1cn(-c2ccccc2)nc1-c1cccnc1	Autofluor counter 20326
CCCNC(=O)C1(C)CCN(Cc2cc(-c3ccccc3)on2)C1 (stereo not given)	none (no result: BJeLR lethal)
Cc1ccccc1Cc1c(C)nc2c(C(=O)NCc3ccc4c(c3)OCO4)cnn2c1C	Autofluor counter 16548
O=C(CCCn1c(SCc2ccccc2F)nc2ccccc2c1=O)NCC1CCCO1 (stereo not given)	none
CN(C)CCNc1ncnc2c1ncn2[C@H]1CN(Cc2ccncc2)C[C@@H](CO)O1	none (no result: BJeLR lethal)
O=P(Nc1ccccc1)(Nc1ccccc1)Oc1ccc(Cl)cc1	Autofluor counter 23234
Cc1cc(C)n2nc(CCCCc3nc4nc(C)cc(C)n4n3)nc2n1	none (no result: Anthrax LF prot, BoNT A protease, Autofluor counter, BoNT F protease, BH1578 lux ind)
CCCCNc1oc(-c2cccs2)nc1S(=O)(=O)c1ccccc1	Autofluor counter 22130
O=C(O)c1ccc(OCCN2CCCC2=O)cc1	Autofluor counter 19644
O=C(COC(=O)c1cccc(OC(F)F)c1)Nc1cc(S(=O)(=O)N2CCCC2)ccc1Cl	none (no result: BJeLR lethal)
Cc1ccc(C(C(=O)NC(C)(C)C)N(CC2CCCO2)C(=O)Cn2nnc(-c3ccc(C)o3)n2)cc1 (stereo not given)	BoNT A protease inconclusive, Autofluor counter 16426
Cc1cccc(CN(Nc2ccccc2)c2ccccc2)n1	none (no result: BJeLR lethal)
COC(=O)CCC(=O)c1oc2ccc(Br)cc2c1N	Autofluor counter 16549
COC(=O)[C@]12CCCCC=C1N(Cc1ccco1)C(=O)[C@H](CC(=O)NCc1cccs1)C2	none (no result: BJeLR lethal, BH1578 lux ind)
COc1ccccc1NC(=O)N(C)C[C@@H]1OCc2cn(nn2)CCCC(=O)N([C@H](C)CO)C[C@H]1C	none (no result: BJeLR lethal)
CCCNC(=O)C1(C)CCCN(Cc2cc(-c3ccccc3)nn2C)C1 (stereo not given)	none (no result: BJeLR lethal)
N#Cc1nc(Cc2cccc3ccccc23)oc1NCc1ccco1	Autofluor counter 22710
CC(=O)c1ccc(OC(=O)c2cccs2)cc1	Autofluor counter 24802
O=C(NCCN1CCC(n2c(=O)[nH]c3ccccc32)CC1)c1ccc(Cl)c(Cl)c1	none (no result: BJeLR lethal, BH1578 lux ind)
Cc1cc(=O)oc2cc3c(cc12)CCCN3	none
CC1(C)CC2(C)OC2C2(C1)N=NC(=Nc1ccccc1)O2 (stereo not given)	none (no result: BJeLR lethal, BH1578 lux ind)
CCC(=O)Nc1c(-c2cccs2)c(=O)c2ccccc2n1C	none
COc1cccc(-c2cnc3c(NC(C)=O)cc(-c4ccccc4OC)cn23)c1	none (no result: BJeLR lethal)
Cc1ccc(OCCC(=O)Nc2ccc3c(c2)OCO3)cc1	none (no result: BJeLR lethal)
Cc1cccc(Sc2c([N+](=O)[O-])ncn2C)c1	Autofluor counter 23323
CCOc1ccc2nc(SCC(=O)N3CCCc4ccccc43)sc2c1	BoNT A protease inconclusive, Autofluor counter 21324
O=C(NNC(=O)c1cc(S(=O)(=O)N2CCOCC2)ccc1Cl)c1ccc(F)cc1	none (no result: BJeLR lethal)
CCOc1ccc(NC(=O)NCCN2C(C)CCCC2C)cc1 (stereo not given)	Autofluor counter 17584
COc1cccc(-n2nnnc2SCC(=O)Nc2ccccc2OC)c1	BoNT F protease inconclusive
CC(C)n1nc(C(=O)Nc2nnc(SCc3c(Cl)cccc3Cl)s2)c2ccccc2c1=O	Autofluor counter 19535
CC1CCN(CC(=O)Nc2nn(-c3ccccc3)nc2C(N)=O)CC1	none
CCc1nc2c(OCc3ccc(Cl)cc3)cccn2c1N(C)C(=O)c1ccc(C)cc1	none (no result: BJeLR lethal)
CCCSc1nc(O)c(C(c2ccc(OC)c(O)c2)c2c(O)nc(SCCC)n(C)c2=O)c(=O)n1C	none
Cn1c(SCCOc2ccc(F)cc2)nnc1-c1ccncc1	none
CC1(C(=O)NS(=O)(=O)c2ccc(F)cc2F)CCN1C(=O)Cc1cccc2ccccc12 (stereo not given)	none (no result: BJeLR lethal)
Cc1cccc(Cc2c(C)nc3c(C(=O)NCc4ccco4)cnn3c2C)c1	Autofluor counter 23199
COc1ccc(N(CC(=O)NCCC2=CCCCC2)S(=O)(=O)c2ccccc2)cc1OC	none
C(=N\n1cnnc1)/c1ccc2ncccc2c1	BoNT A protease inconclusive, Autofluor counter 20485
COc1ccc(OCc2nnc(SCC(N)=O)n2-c2ccccc2OC)cc1	Autofluor counter 19312
CCOC(=O)C1CCCN(S(=O)(=O)c2ccccc2)C1 (stereo not given)	Autofluor counter 22239
CC(=O)C1=CCC(c2cccc3ccccc23)N(S(=O)(=O)c2ccc(C)cc2)C1 (stereo not given)	none (no result: BJeLR lethal, BH1578 lux ind)
Cc1cccc(NC(=O)CCS(=O)(=O)c2ccc3nc(C)sc3c2)c1	none (no result: BJeLR lethal)
Cc1ccc2cc(C(c3nnnn3Cc3ccccc3)N3CCN(c4ccccc4)CC3)c(=O)[nH]c2c1 (stereo not given)	Autofluor counter 23279
O=C(NCc1ccco1)C(c1cccs1)N(C(=O)Cc1cccs1)c1ccccc1 (stereo not given)	none
C(=N\Nc1nc2ccccc2[nH]1)/c1ccccn1	BJeLR lethal 54
CCSc1ccccc1C(=O)NCc1ccco1	Autofluor counter 24013
O=C1Cc2c([nH]c3ccc([N+](=O)[O-])cc23)-c2ccccc2N1	none (no result: BJeLR lethal)

Source: PubChem BioAssay
